beta cell repl: induces beta-cell replication in MIN6 cells; proliferation, % at 10 µM; AID 2380; 0.29% of 330,000 active; MIN6 cells proliferation, ATPlite luminescence, 48 h; cells starved in 0.2% serum; 100% = growth in 10% serum;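 active means compounds whose signal lies at least 3.5 SD above the mean of all wells on their plate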
PfM18AAP inh: blocks P. falciparum M18 aspartyl aminopeptidase; recombinant PfM18AAP, H-Glu-NHMec fluorogenic cleavage; inhibition, % at 7.35 µM; 1.2% of 290,000 active;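 active means inhibition above the campaign mean inhibition over all tested compounds plus 3 SD, cut at about 28% in these data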
JMJD2C inh: blocks human GASC-1 demethylase activity; Q9H3R0; GST-JMJD2C(1-420) H3K9me3 demethylation, DELFIA europium; inhibition, % at 2.35 µM; 0.069% of 330,000 active; AID 2099;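 active means more than half of a compound's replicate wells show inhibition beyond 50%, single wells judged on their own value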;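 further: signal counts dimethyl H3K9 product captured on neutravidin plate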
Target sequence (Q9H3R0 1-420 limits assumed): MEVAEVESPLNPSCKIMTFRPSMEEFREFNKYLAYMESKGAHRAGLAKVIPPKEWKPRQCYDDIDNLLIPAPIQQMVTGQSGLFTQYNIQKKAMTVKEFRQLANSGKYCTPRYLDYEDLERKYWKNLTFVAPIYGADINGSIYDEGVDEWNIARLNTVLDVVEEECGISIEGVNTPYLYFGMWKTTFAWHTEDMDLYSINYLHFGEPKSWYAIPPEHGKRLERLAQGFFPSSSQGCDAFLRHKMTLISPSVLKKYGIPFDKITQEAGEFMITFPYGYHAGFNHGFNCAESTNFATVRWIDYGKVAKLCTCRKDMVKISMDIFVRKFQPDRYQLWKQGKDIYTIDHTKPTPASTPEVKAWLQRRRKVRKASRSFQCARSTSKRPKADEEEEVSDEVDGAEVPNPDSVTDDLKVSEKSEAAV
Exocytosis inh: blocks lytic granule exocytosis | 0.66% of 360,000 active | TALL-104 LAMP-1 surface exposure, flow cytometry; cells stimulated with thapsigargin and PMA | AID 651702 | inhibition, % at 10 µM;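 active means inhibition above about 55%, limit read from the data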
SMARCA2 activ: increases SMARCA2 function in MMTV reporter cells; MG213 cells, MMTV-luciferase reporter, dexamethasone, overnight; activation, % at 9.1 µM; 1% of 370,000 active; AID 652017; in the data active means activation above about 7.8%
ALR inh: human ALR oxidase inhibition via reduced H2O2. purified ALR, DTT oxidation, H2O2 HRP-luminol luminescence. inhibition, % (test concentration not listed). 3.8% of 290,000 active. AID 485317;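 active means mean replicate inhibition above about 79%, with every replicate also reaching it, limit read from the data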
Target sequence (P55789 whole entry, looked up): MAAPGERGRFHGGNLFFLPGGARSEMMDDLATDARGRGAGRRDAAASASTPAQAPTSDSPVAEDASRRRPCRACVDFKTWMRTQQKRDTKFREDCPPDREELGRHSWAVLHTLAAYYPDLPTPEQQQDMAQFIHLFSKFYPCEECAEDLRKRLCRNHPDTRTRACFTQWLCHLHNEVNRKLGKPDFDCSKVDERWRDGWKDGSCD
SMARCA2 conf: confirmation of SMARCA2 (BRM) function activators | MG213 cells, MMTV-luciferase with dexamethasone, luminescence, overnight; MG213 cells expressing E1A, Rb sequestered; DMSO wells 0%, reference activator 100% | 30% of 3,500 active | activation, % at 9.1 µM | shares compounds with SMARCA2 activ | AID 652260;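 active means activation above its plate's cutoff, the mean activation of tested wells plus 3 SD, cut at about 7.9% in these data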
VP16 Luc act: GAL4-VP16 reporter activation counter-screen; HEK293 GAL4-VP16 pG5luc reporter, luciferase luminescence; scaled: DMSO wells 0%, SAHA wells 100%; activation, % at 9.1 µM; AID 686939; 41% of 3,500 active; shares compounds with SMARCA2 activ;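 active means activation above the solvent-only control well mean plus 3 SD, averaged across control plates, cut at about 5.2% in these data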
Large screens that a line does not name were inactive (follow-up assays come after a bar, where shown); ! = not confirmed by another sample. In the library only some 5.4% were active in any assay of this set; here they are far more common.

COC(=O)[C@@]12CCCCC3=C1N(CCC3)C(=O)[C@H]2CC(=O)N1CCCC1	none (no result: beta cell repl, PfM18AAP inh, JMJD2C inh, Exocytosis inh, ALR inh)
CSc1nsc(SCC(=O)Nc2ccc(Cl)c(C(=O)O)c2)n1	none
Cc1cccn2c(=O)c(/C=C(\C#N)C(=O)NC3CCS(=O)(=O)C3)c(N3CCC(C(N)=O)CC3)nc12 (stereo unspecified)	none
Cn1c2ccccc2c(=O)c2cc(C#Cc3ccccn3)ccc21	SMARCA2 activ 8.1 | SMARCA2 conf 21 | VP16 Luc act 5.3
Cc1cccc(CCNC(=O)Cn2nc(-c3ccccc3)ccc2=O)c1	none (no result: beta cell repl, PfM18AAP inh, JMJD2C inh, Exocytosis inh, ALR inh)
O=C1CC(c2ccco2)CC(O)=C1C=NCCO (stereo unspecified)	none
Nc1nc2n[nH]nc2c(=O)[nH]1	SMARCA2 activ 14 (no result: PfM18AAP inh) | SMARCA2 conf 22 | VP16 Luc act inactive
CCOC(=O)c1ccc(Nc2ncccc2[N+](=O)[O-])cc1	SMARCA2 activ 8.3 | SMARCA2 conf 16 | VP16 Luc act 6.2
O=c1[nH]c(=O)c2nnc(N/N=C/c3ccccc3F)nc2[nH]1	none
COC(=O)C1CCCN(C(=O)C(Cc2ccc3c(c2)OCO3)NC(C)=O)C1 (stereo unspecified)	SMARCA2 activ 15.8 (no result: beta cell repl, PfM18AAP inh, JMJD2C inh, Exocytosis inh, ALR inh) | SMARCA2 conf inactive | VP16 Luc act inactive
COC(=O)c1ccc(N=NN2CCCCC2)cc1	SMARCA2 activ 12 | SMARCA2 conf inactive | VP16 Luc act 11
O=C1CC(c2ccccc2)Oc2cc(O)cc(O)c21 (stereo unspecified)	JMJD2C inh inconclusive (no result: PfM18AAP inh)
CN(C)c1ccc(/C=C(/C#N)C(=O)Nc2nc3c(s2)CCN(Cc2ccccc2)C3)cc1	SMARCA2 activ 8.9 (no result: beta cell repl, PfM18AAP inh, JMJD2C inh, ALR inh) | SMARCA2 conf inactive | VP16 Luc act 6.9
C=CCNC(=O)CSc1nc2ccccc2c(=O)n1CCc1ccc(OC)c(OC)c1	none
COc1ccccc1NC(=O)Nc1nc2ccc(S(N)(=O)=O)cc2s1	SMARCA2 activ 10 | SMARCA2 conf 15 | VP16 Luc act 6.3
CN(C)c1ccc(NC(=O)/C=C/c2ccccc2Cl)cc1	SMARCA2 activ 8.2 | SMARCA2 conf inactive | VP16 Luc act 11
CCOC(=O)COc1ccccc1C1Nc2ccccc2C(=O)N1c1cccc(Cl)c1 (stereo unspecified)	SMARCA2 activ 8.2 | SMARCA2 conf inactive | VP16 Luc act 6.0
O=C(CCNS(=O)(=O)c1ccc2[nH]c(=O)oc2c1)Nc1ccccc1	none (no result: SMARCA2 activ)
COc1ccccc1CNC(=O)CSc1ccc(-c2ccccn2)nn1	none
Cc1ccc(C(=O)c2cc(C)sc2NC(=O)CN2CCN(C(=O)c3ccco3)CC2)cc1	SMARCA2 activ 8.8 (no result: ALR inh) | SMARCA2 conf inactive | VP16 Luc act inactive
CCOC(=O)[C@]12CCCC3=C1N(CCC3)C(=O)[C@@H](CC(=O)N1CCN(C(=O)c3ccco3)CC1)C2	none (no result: beta cell repl, PfM18AAP inh, JMJD2C inh, Exocytosis inh, ALR inh)
COC(=O)C(C(=O)OC)[C@H]1C=C[C@@H](C(=O)NS(=O)(=O)c2ccc(C)cc2)N(C(C)=O)C1	none (no result: beta cell repl, PfM18AAP inh, JMJD2C inh, Exocytosis inh, ALR inh)
O=C(/C=C/c1ccccc1Cl)NCc1ccccc1	SMARCA2 activ 11 | SMARCA2 conf inactive | VP16 Luc act inactive
NS(=O)(=O)c1ccc(N=C2C(=O)Nc3ccccc32)cc1	none
ClC(Cl)(c1nnnn1-c1ccccc1)c1nnnn1-c1ccccc1	SMARCA2 activ 24 (no result: beta cell repl) | SMARCA2 conf inactive | VP16 Luc act inactive
COc1ccc2cc(C(N)=O)c(=Nc3ccccc3)oc2c1	none
CCCCOCCCNC(=O)C[C@H]1C[C@@]2(C(=O)OC)C(=C[C@H](COCc3ccccc3)O[C@@H]2C)N(Cc2ccco2)C1=O	none (no result: beta cell repl, PfM18AAP inh, JMJD2C inh, Exocytosis inh, ALR inh)
COc1ccc(N(C(=O)c2ccco2)C(C(=O)NC2CCCC2)c2cccs2)cc1OC (stereo unspecified)	none
CCCCCCCCN1C(=O)[C@@H](CC(=O)NCCCCc2ccccc2)C[C@@]2(C(=O)OC)C1=C[C@H](COCc1ccccc1)O[C@@H]2C	none (no result: beta cell repl, PfM18AAP inh, JMJD2C inh, Exocytosis inh, ALR inh)
Cc1ccccc1N=Nc1c(C)[nH]n(C(N)=S)c1=O	SMARCA2 activ 14 | SMARCA2 conf inactive | VP16 Luc act inactive
COc1ccc(NC(=O)N(C)C[C@H]2OCCCC[C@H](C)Oc3ccc(NC(=O)Nc4cccc5ccccc45)cc3C(=O)N([C@@H](C)CO)C[C@H]2C)cc1	none (no result: beta cell repl, PfM18AAP inh, JMJD2C inh, Exocytosis inh, ALR inh)
CC1(C)Cc2c(C#N)c(NCCO)nc(-c3ccco3)c2CO1	SMARCA2 activ 8.6 | SMARCA2 conf inactive | VP16 Luc act inactive
CCOC(=O)C1CCCCN1Cc1cccc(F)c1 (stereo unspecified)	SMARCA2 activ 8.8 | SMARCA2 conf inactive | VP16 Luc act inactive
OCCCc1nc2ccccc2n1CCc1ccccc1	none
O=C(COc1ccccc1)Nc1nnc(-c2ccco2)o1	ALR inh inconclusive
O=C(CCl)N1N=C(c2ccco2)CC1c1cccs1 (stereo unspecified)	none (no result: beta cell repl, SMARCA2 activ)
NC1=NC(=O)/C(=C/c2ccc(OCC(=O)O)cc2)S1	none
c1ccc2[nH]c(-c3ccnc4ccccc34)nc2c1	SMARCA2 activ 11! | SMARCA2 conf inactive | VP16 Luc act inactive
CCn1c(O)c(N=Nc2ccc(Cl)c(C(=O)O)c2)c2ccccc21	SMARCA2 activ 10.9 | SMARCA2 conf inactive | VP16 Luc act inactive
CCOC(=O)[C@]12CCCCC/C=C\1N(CCc1ccc(Cl)cc1)C(=O)[C@H]2CC(=O)NCC1CCCCC1	none (no result: beta cell repl, PfM18AAP inh, JMJD2C inh, Exocytosis inh, ALR inh)
COc1cccc(-c2nc(CS(=O)(=O)CC(=O)Nc3ccccc3C)c(C)o2)c1	none
O=C(NC(=O)c1ccc(F)cc1)Nc1nc(-c2cccs2)cc(C(F)(F)F)n1	SMARCA2 activ 8.4 | SMARCA2 conf inactive | VP16 Luc act inactive
COc1ccc(OCCn2cc(/C(N)=N/O)c3ccccc32)cc1	none (no result: ALR inh)
O=C(Nc1ccc2c(c1)OCCO2)N1CCOCC1	SMARCA2 activ 9.7 | SMARCA2 conf inactive | VP16 Luc act inactive
COc1cc(C2Oc3ccccc3C=C2[N+](=O)[O-])cc(OC)c1OC (stereo unspecified)	Exocytosis inh 60, SMARCA2 activ 21 (no result: beta cell repl, JMJD2C inh, ALR inh) | SMARCA2 conf inactive | VP16 Luc act inactive
O=C(N/N=C1/CC2C=CCC12)c1ccco1 (stereo unspecified)	SMARCA2 activ 8.9 | SMARCA2 conf inactive | VP16 Luc act inactive
COc1cccc(CNC(=O)C2CCN(c3nc(OC)nc(OC)n3)CC2)c1	none (no result: beta cell repl, PfM18AAP inh, JMJD2C inh, Exocytosis inh, ALR inh)
COc1ccccc1Cc1c(-c2ccc(Cl)cc2)nc2ccc(C)cn12	none (no result: beta cell repl, PfM18AAP inh, JMJD2C inh, Exocytosis inh, ALR inh)
COc1ccc(S[C@]2(C(=O)N3CCN(c4ncccn4)CC3)CC(=O)N(C(=O)CCc3ccccc3)[C@@H]2c2ccc(OC)cc2)cc1	none (no result: beta cell repl, PfM18AAP inh, JMJD2C inh, Exocytosis inh, ALR inh)

Source: PubChem BioAssay
